This passage reports morphology score and SARS-CoV-2 infection rate results from the supplement of paper PMC13380429.

In assay [1] the test system is Vero E6 infected with SARS-CoV-2. Nature of the assay: morphology score (similarity to uninfected cells); higher = more like uninfected cells. Conditions: 24 h.
Assay [2] shares this test system. Description: SARS-CoV-2 infection rate relative to infected DMSO; higher = more infection, active = 60 or less. Conditions: 24 h.

In assay [1], `Cc1c(NC(=O)c2cc3c(s2)CCCC3)cccc1-c1cn(C)c(=O)c(Nc2ccc(C3C(=O)N(C)CCN3C)cc2)n1` (stereo in doubt) (10 µM) had a morphology score of 0.45. For the same compound, the SARS-CoV-2 infection rate in assay [2] was 69% (inactive).
For `C=C[C@@]1(C)CC(=O)[C@]2(O)[C@@]3(C)[C@@H](O)CCC(C)(C)[C@@H]3[C@H](OC(=O)CCN(C)C)[C@H](OC(C)=O)[C@@]2(C)O1` [colforsin-daproate] (0.833333 µM) the same measures were 0.5 and 88.5% (inactive).
`O=C(CCBr)N1CC[N+]2(CC1)CC[N+]1(CCN(C(=O)CCBr)CC1)CC2` [spirobromin] (10 µM): the morphology score in assay [1] was -0.0585. The SARS-CoV-2 infection rate in assay [2] was 112% (inactive).
In the same order, the values of `CCOC(=O)c1ccc(C#Cc2ccc3c(c2)C(C)(C)CCS3)nc1` [tazarotene] (10 µM) are -0.0471 and 93% (inactive).
For the compound `O=C(O)c1ccccc1C(=O)Nc1ccc(S(=O)(=O)Nc2nccs2)cc1` [phthalylsulfathiazole] (10 µM), the morphology score in assay [1] was determined as 0.162. Further, the SARS-CoV-2 infection rate in assay [2] is 102% (inactive).
In the case of `C[C@@H](NC(=O)CCc1nc2ccccc2c(=O)[nH]1)c1ccccc1` (10 µM), the morphology score in assay [1] came out at 0.239. In addition, the SARS-CoV-2 infection rate in assay [2] was 95.5% (inactive).
For `Cc1nn(C)c2c1C(c1cccc(Cl)c1)=NCCN2` [zometapine] (10 µM) the same measures were 0.136 and 104% (inactive).
The compound `COc1ccccc1N1CCN(CCN2C(=O)CC3(CCCC3)CC2=O)CC1` (10 µM) gave a morphology score in assay [1] of -0.291. In assay [2], the SARS-CoV-2 infection rate was 116% (inactive).
Regarding `O=P(O)(O)C(O)(Cc1cnc2ccccn12)P(=O)(O)O` [minodronic-acid] (10 µM), the morphology score in assay [1] was -0.0261. The SARS-CoV-2 infection rate in assay [2] is 108% (inactive).
For the compound `Nc1ccc(S(=O)(=O)Nc2nccs2)cc1` [sulfathiazole] (10 µM), in assay [1], the morphology score is 0.0413. Moreover, the SARS-CoV-2 infection rate in assay [2] is 114% (inactive).
Take `OCc1cccnc1` [nicotinyl-alcohol-tartrate] (10 µM): the morphology score in assay [1] was -0.13. The SARS-CoV-2 infection rate in assay [2] is 118% (inactive).
As for `Cc1ccccc1C(c1ccccc1C)N1C2CCC1CC(O)(c1ccccc1)C2` (stereo unspecified) (10 µM), the morphology score in assay [1] was found to be 0.307. Moreover, the SARS-CoV-2 infection rate in assay [2] was 85% (inactive).
The compound `C/C(=C\C(=O)OCCCCCCCCC(=O)O)C[C@@H]1OC[C@H](C[C@@H]2O[C@H]2[C@@H](C)[C@H](C)O)[C@@H](O)[C@H]1O` [mupirocin] (10 µM) registered a morphology score in assay [1] of 0.0465. Moreover, the SARS-CoV-2 infection rate in assay [2] was 110% (inactive).
In the same order, the values of `NCc1ccc(S(N)(=O)=O)cc1` [mafenide] (10 µM) are 0.136 and 91% (inactive).
In the same order, the values of `C=CCNc1ncnc2ccc(Br)cc12` (10 µM) are 0.19 and 101% (inactive).
In the same order, the values of `O=C(CCN1CCN(C(=O)OCc2cc(Cl)cc(Cl)c2)CC1)c1ccc2[nH]c(=O)oc2c1` (10 µM) are 0.127 and 99.5% (inactive).
In turn, `O=C1COc2c(CCNCCN(C(=O)CCNCCc3ccc(Cl)c(Cl)c3)C3CCCCC3)ccc(O)c2N1` (10 µM) registered a morphology score in assay [1] of -0.232. The SARS-CoV-2 infection rate in assay [2] was 100% (inactive).
Compound `C=C[C@]1(C)CC[C@@H](C(=C)C)C[C@H]1C(=C)C` [beta-elemene] (10 µM) displayed a morphology score in assay [1] of -0.205. Moreover, the SARS-CoV-2 infection rate in assay [2] was 111% (inactive).
In turn, `C=CC(=O)Nc1ccc2ncnc(Nc3ccc(OCc4cccc(F)c4)c(Cl)c3)c2c1` (10 µM) yielded a morphology score in assay [1] of -0.0546. In addition, in assay [2], the SARS-CoV-2 infection rate was 102% (inactive).
For `O=c1cc(-c2ccc(O)cc2)oc2cc(O)cc(O)c12` [apigenin] (10 µM) the same measures were 0.129 and 104% (inactive).
Turning to `NC(=O)c1cccc(N)c1` [3-amino-benzamide] (10 µM), in assay [1], the morphology score was -0.037. The SARS-CoV-2 infection rate in assay [2] was 102% (inactive).
As for `NCCCC(O)(P(=O)(O)O)P(=O)(O)O` [alendronate] (10 µM), the morphology score in assay [1] is 0.102. The SARS-CoV-2 infection rate in assay [2] is 110% (inactive).
In assay [1], `CN(C)c1ccccc1CN1CCCN(Cc2ccccc2N(C)C)C1c1ccncc1` (10 µM) displayed a morphology score of 0.576. Also, in assay [2], the SARS-CoV-2 infection rate is 42% (active).
For `NC(=O)C(c1ccccc1)(c1ccc(F)cc1)c1ccc(F)cc1` [senicapoc] (10 µM) the same measures were -0.127 and 114% (inactive).
For the compound `Cc1c(CN(C)C(=O)/C=C/c2cnc3c(c2)CCC(=O)N3)oc2ccccc12` (10 µM), the morphology score in assay [1] turned out to be 0.182. Further, the SARS-CoV-2 infection rate in assay [2] is 94% (inactive).
For `O=S(=O)(O)c1ccc(-c2c3nc(c(-c4ccc(S(=O)(=O)O)cc4)c4ccc([nH]4)c(-c4ccc(S(=O)(=O)O)cc4)c4nc(c(-c5ccc(S(=O)(=O)O)cc5)c5ccc2[nH]5)C=C4)C=C3)cc1` (10 µM), the morphology score in assay [1] was -0.0273. In addition, the SARS-CoV-2 infection rate in assay [2] is 102% (inactive).
As to `O=C(CNC(=O)c1ccc(Cl)cc1)NO` [benurestat] (10 µM), in assay [1], the morphology score amounted to 0.153. In addition, the SARS-CoV-2 infection rate in assay [2] is 114% (inactive).
In turn, `N=C(N)c1ccc(/N=N/Nc2ccc(C(=N)N)cc2)cc1` [diminazene-aceturate] (10 µM) returned a morphology score in assay [1] of 0.318. The SARS-CoV-2 infection rate in assay [2] is 86% (inactive).
